Each structure is given as a SMILES string. Active and inactive are the calls of the source. Where a call stands in place of a potency, no number is given. Calls follow the shape of the dose curve; as a rule, active = well fitted activation curve with a large enough effect; inactive = flat fitted curve, though single readings scatter.

The experiment can be described thus: Confirmation Concentration-Response Assay for Epigenetic Modulators. To be noted: murine C127i cells, silenced GFP reporter derepression, imaging; series mostly up to 46 µM. In a few lines: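 Read-out is the number of GFP-positive cells, counted by laser-scanning cytometry as 20 to 120 um fluorescent objects following washing. Compounds were incubated 30 hours at 37 C with c127i murine cells harbouring a silenced CMV-GFP locus.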
`CCN1CSC(=S)N(CC)C1`: the Potency was 7 µM (active). Regarding `O=C(CSc1cccc2cccnc12)N1CCCC1`, the Potency was 8.94 µM (active).

As to `Cc1ccc(N=Nc2ccc(O)c3ncccc23)cc1C`, the Potency entry was “inactive”. The result for `Cc1cc(C)n(-c2nc(NC(C)(C)C)nc(NC(C)(C)C)n2)n1` reads “inactive”.
